Measured values taken from the supplement of paper PMC11732987, “Enantioselective OTUD7B fragment discovery through chemoproteomics screening and high-throughput optimisation” (Communications Chemistry, 2025).

Assays:
Experiment in all cases: log2 ratio of Biotin-Ahx-Ub-VS probe labelling (fragment/DMSO); higher = less target engagement (more negative = stronger competition), active = hit call of the paper (q ≤ 0.05, log2 ratio ≤ -1)
Settings in all cases: compound concentration: 200 uM; treatment time: 3 h
[1] = molecular target: T1, ALG13 (UniProt Q9NP73)
T1 sequence (whole entry): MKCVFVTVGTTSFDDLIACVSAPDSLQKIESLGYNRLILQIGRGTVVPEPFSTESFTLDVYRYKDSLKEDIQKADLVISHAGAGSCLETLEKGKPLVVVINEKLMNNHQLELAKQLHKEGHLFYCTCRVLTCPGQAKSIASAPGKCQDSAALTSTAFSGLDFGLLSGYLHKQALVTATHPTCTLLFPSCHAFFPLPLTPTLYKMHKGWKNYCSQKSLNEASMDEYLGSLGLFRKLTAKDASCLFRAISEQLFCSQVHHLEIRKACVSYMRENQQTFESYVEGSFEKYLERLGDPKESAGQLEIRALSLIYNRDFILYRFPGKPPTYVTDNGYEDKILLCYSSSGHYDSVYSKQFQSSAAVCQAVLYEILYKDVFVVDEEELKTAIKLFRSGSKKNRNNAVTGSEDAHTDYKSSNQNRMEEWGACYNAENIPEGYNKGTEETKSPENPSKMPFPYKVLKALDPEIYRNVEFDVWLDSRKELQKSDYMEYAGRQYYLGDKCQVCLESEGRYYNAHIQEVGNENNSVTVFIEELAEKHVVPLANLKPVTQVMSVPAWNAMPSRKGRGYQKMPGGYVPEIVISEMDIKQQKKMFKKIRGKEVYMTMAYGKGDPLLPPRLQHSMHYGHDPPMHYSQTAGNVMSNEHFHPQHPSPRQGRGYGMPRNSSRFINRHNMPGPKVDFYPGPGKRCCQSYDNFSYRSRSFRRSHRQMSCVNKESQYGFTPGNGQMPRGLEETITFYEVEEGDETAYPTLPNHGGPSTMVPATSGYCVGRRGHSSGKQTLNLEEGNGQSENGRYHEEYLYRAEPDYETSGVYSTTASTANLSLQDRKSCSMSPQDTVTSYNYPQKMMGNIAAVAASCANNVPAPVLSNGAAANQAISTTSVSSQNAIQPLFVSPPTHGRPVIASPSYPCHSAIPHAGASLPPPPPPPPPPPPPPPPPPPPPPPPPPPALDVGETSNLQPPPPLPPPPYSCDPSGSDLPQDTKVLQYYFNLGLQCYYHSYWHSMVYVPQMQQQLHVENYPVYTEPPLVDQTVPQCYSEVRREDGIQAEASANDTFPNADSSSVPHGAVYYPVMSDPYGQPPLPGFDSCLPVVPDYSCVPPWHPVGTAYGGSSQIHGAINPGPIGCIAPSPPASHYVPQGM
How it was run: (§1)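 Fragment (200 µM) or vehicle was incubated for 3 h with triplicate HEK293T lysate samples of 495 µg, which were then treated with Biotin-Ahx-Ub-VS at 0.5 µM final for 1 h. Labelled DUBs were enriched on NeutrAvidin, digested with LysC and trypsin, and analysed by diaPASEF LC-MS/MS. Values are average log2 fragment/vehicle ratios from an unpaired t-test on global-median-normalised Spectronaut label-free quantities, using proteins with ≥2 unique peptides.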

[2] = molecular target: ATXN3 (UniProt P54252)
How it was run: as §1

[3] = molecular target: T2, BAP1 (UniProt Q92560)
T2 sequence (whole entry): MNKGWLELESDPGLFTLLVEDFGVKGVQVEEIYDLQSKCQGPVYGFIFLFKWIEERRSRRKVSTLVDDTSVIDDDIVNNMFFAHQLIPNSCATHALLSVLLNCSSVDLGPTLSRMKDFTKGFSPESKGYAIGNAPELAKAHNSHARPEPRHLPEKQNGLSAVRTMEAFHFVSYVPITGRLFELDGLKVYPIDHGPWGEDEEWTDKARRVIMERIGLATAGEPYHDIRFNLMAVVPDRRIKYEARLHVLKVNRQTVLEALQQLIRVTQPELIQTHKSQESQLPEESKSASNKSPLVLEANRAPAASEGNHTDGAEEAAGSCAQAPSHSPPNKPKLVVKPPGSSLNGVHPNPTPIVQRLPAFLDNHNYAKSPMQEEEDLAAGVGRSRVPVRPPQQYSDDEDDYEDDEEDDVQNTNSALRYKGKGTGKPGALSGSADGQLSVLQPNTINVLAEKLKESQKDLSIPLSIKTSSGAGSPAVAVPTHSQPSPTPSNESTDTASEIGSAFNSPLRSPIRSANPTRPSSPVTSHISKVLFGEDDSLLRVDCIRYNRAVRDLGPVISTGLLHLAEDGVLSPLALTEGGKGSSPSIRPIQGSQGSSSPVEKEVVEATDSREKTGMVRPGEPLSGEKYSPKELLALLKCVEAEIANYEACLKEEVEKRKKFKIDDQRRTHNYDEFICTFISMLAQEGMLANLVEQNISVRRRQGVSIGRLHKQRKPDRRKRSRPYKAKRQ
How it was run: as §1

[4] = molecular target: EIF3F (UniProt O00303)
How it was run: as §1

[5] = molecular target: EIF3H (UniProt O15372)
How it was run: as §1

[6] = molecular target: T3, FAM105A (UniProt Q9NUU6)
T3 sequence (whole entry): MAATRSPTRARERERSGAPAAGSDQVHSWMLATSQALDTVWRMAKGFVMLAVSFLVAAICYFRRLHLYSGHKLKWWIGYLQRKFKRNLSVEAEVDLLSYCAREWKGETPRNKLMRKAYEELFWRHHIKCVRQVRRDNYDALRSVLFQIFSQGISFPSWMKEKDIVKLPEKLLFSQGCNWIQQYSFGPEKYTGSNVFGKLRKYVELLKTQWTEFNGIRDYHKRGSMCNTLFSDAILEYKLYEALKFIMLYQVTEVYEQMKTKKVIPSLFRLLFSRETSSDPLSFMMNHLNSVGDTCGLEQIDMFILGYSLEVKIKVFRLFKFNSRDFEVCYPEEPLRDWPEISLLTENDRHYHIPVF
How it was run: as §1

[7] = molecular target: OTUB1 (UniProt Q96FW1)
How it was run: as §1

[8] = molecular target: T4, OTUD4 (UniProt Q01804)
T4 sequence (whole entry): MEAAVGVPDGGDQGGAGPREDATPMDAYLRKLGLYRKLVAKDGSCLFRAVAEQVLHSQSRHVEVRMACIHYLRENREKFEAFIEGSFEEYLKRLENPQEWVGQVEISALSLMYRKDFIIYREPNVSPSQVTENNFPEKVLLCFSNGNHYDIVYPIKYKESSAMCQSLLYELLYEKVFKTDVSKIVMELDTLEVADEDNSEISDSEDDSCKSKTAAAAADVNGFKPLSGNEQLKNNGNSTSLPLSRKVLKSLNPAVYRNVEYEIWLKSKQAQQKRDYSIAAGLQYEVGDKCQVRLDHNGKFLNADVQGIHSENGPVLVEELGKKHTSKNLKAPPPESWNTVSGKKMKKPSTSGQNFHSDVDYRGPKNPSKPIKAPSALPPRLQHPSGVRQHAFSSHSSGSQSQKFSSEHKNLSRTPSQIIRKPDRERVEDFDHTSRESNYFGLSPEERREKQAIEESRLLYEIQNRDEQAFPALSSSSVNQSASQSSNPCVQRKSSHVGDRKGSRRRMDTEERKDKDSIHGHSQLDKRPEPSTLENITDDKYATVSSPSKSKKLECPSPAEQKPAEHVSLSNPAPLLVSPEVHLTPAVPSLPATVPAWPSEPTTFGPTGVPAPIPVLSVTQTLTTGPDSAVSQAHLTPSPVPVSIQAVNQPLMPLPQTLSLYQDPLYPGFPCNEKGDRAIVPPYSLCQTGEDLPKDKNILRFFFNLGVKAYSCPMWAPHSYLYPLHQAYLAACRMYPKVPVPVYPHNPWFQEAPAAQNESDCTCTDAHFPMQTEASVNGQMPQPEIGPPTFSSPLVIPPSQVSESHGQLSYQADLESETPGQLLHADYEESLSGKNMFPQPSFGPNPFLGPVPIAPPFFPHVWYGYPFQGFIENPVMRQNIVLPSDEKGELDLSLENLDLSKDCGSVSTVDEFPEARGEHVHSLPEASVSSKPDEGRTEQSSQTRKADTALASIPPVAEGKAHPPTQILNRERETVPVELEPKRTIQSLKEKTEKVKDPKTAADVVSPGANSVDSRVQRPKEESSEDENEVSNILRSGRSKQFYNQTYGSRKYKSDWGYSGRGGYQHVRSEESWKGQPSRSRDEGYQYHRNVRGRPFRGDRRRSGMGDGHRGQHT
How it was run: as §1

[9] = molecular target: T5, OTUD5 (UniProt Q96G74)
T5 sequence (whole entry): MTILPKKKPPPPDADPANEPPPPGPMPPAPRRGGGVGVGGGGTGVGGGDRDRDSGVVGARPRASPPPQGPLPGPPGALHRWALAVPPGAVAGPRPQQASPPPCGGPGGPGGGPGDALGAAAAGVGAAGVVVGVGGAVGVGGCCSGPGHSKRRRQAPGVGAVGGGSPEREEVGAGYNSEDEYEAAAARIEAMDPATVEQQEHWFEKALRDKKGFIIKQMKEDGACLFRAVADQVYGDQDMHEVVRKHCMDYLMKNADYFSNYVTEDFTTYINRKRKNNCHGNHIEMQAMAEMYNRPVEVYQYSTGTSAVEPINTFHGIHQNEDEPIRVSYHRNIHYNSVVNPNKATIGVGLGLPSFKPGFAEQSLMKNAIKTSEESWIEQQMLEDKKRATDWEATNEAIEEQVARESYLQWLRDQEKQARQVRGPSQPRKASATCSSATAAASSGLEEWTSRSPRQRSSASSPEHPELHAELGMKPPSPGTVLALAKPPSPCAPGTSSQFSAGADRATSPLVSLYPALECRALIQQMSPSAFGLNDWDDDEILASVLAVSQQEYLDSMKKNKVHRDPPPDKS
How it was run: as §1

Measured: log2 ratio of Biotin-Ahx-Ub-VS probe labelling

OTUB1, sequence (Q96FW1 whole entry): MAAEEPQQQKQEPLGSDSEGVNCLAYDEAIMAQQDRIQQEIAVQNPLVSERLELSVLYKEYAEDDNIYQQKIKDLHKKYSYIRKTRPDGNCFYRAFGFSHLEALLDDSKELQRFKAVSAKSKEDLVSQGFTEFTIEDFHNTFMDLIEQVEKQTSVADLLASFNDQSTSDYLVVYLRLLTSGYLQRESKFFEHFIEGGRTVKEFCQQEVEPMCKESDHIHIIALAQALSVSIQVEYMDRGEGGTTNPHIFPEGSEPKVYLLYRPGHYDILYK
EIF3H, sequence (O15372 whole entry): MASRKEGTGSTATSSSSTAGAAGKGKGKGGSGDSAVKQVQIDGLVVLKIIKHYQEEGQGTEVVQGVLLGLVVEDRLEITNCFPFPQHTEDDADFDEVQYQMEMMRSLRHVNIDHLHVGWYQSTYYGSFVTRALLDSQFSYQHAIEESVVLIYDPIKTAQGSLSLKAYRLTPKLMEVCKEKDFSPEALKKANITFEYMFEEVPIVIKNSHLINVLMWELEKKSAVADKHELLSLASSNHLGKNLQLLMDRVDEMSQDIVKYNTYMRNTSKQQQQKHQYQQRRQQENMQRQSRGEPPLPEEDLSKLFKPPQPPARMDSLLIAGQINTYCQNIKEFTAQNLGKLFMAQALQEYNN
ATXN3, sequence (P54252 whole entry): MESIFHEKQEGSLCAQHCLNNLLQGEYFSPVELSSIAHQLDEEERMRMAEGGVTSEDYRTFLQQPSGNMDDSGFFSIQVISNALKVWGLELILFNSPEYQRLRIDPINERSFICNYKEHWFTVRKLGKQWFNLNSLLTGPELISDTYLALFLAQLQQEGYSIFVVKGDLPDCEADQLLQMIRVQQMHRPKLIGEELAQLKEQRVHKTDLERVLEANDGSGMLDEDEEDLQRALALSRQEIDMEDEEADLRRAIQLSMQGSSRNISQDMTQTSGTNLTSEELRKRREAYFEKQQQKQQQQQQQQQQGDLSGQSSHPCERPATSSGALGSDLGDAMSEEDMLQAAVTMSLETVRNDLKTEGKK
EIF3F, sequence (O00303 whole entry): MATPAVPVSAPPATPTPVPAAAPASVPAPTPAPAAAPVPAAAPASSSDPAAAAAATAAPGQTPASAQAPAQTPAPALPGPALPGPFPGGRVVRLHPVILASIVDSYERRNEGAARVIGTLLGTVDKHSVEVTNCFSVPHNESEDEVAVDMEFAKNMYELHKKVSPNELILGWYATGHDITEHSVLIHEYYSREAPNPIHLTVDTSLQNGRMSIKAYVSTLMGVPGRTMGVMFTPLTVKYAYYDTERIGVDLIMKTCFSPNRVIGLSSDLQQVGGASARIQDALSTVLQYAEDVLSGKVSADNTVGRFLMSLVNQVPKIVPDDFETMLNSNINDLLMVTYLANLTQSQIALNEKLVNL

N#Cc1ccccc1N1CCN(C(=O)CCl)CC1
active: [2] -1.16 | [3] -1.32
inactive: [1] -0.383 | [4] -0.123 | [5] -0.0881 | [6] 0.162 | [7] -0.449 | [8] -0.714 | [9] -0.872

CCN1C(=O)C2CN(C(=O)CCl)CCN2C1=O (configuration not stated)
inactive: [1] 0.104 | [2] -0.84 | [3] -0.369 | [4] -0.18 | [5] 0.0778 | [6] -0.218 | [7] -0.315 | [8] -0.523 | [9] -0.206

O=C(CCl)Nc1ccc(F)cc1Cl
inactive: [1] -0.23 | [2] -0.598 | [4] -0.37 | [5] 0.131 | [6] 0.0383 | [7] -0.452 | [8] -0.578 | [9] -0.8
active: [3] -3.7

O=C(CCl)NCCc1ccc(F)cc1
active: [3] -1.07
inactive: [1] -0.037 | [2] -0.166 | [4] 0.0338 | [5] 0.194 | [6] -0.364 | [7] -0.291 | [8] -0.143 | [9] -0.544

Cc1c(C#N)c(NC(=O)CCl)n(Cc2ccco2)c1C
active: [3] -3.61
inactive: [1] 0.126 | [2] -0.609 | [4] -0.174 | [5] -0.447 | [6] -0.107 | [7] 0.0458 | [8] -0.292 | [9] -0.61

Cl.Cn1cnc2cc(CNC(=O)CCl)ccc21
active: [3] -2.15
inactive: [1] 0.056 | [2] -0.239 | [4] -0.304 | [5] 0.311 | [6] -0.318 | [7] 0.0608 | [8] -0.0323 | [9] -0.121

Cl.Cn1ncc2c1CC(NC(=O)CCl)CC2 (configuration not stated)
active: [3] -1.1
inactive: [1] 0.027 | [2] -0.0274 | [4] -0.121 | [5] -0.266 | [6] 0.307 | [7] -0.112 | [8] -0.464 | [9] 0.000518

Cc1ccccc1CN(C)C(=O)CCl
active: [2] -1.13 | [3] -2.27 | [9] -1.15
inactive: [1] -0.539 | [4] -0.115 | [5] 0.207 | [6] -0.463 | [7] -0.437 | [8] -0.914
